According to ChEMBL document CHEMBL1157539, “Thousands of chemical starting points for antimalarial lead identification” (Nature, 2010):

Assays:
Assay type in all cases: functional
[1] = test system: Plasmodium falciparum; assay: GSK_TCMDC: Inhibition of Plasmodium falciparum 3D7 in whole red blood cells, using parasite LDH activity as an index of growth. Test compounds present at 2uM
[2] = test system: Plasmodium falciparum; assay: GSK_TCMDC: Inhibition of Plasmodium falciparum Dd2 in whole red blood cells, using parasite LDH activity as an index of growth. Test compounds present at 2uM
[3] = test system: HepG2; assay: GSK_TCMDC: Percent inhibition of human HepG2 cell line. Test compounds present at 10uM.

Cc1cccc2nc(-c3ccc(-c4ccc(CN5CCCC(N)C5)cc4)s3)[nH]c12.O=C(O)C(F)(F)F (stereo not given)
Inhibition [1]: 100%
Inhibition [2]: 100%
Inhibition [3]: 29%

O=C(Nc1ccc(-c2csc(-c3nc4ccccc4[nH]3)c2)cc1)Nc1ccsc1
Inhibition [1]: 100%
Inhibition [2]: 17%
Inhibition [3]: 50%

O=C(Nc1ccc(Cl)cc1)Nc1cccc(-c2cccc(-c3nc4cc(C(F)(F)F)ccc4[nH]3)c2)c1
Inhibition [1]: 99%
Inhibition [2]: 97%
Inhibition [3]: 87%

C(=C(c1cccs1)c1cccs1)c1ccc(CNC2CCN(Cc3ccccc3)CC2)cc1.Cl
Inhibition [1]: 98%
Inhibition [2]: 21%
Inhibition [3]: 40%

Cl.N[C@@H](CCNC1CCN(c2cccc(C(F)(F)F)c2)CC1)Cc1ccc(F)c(F)c1
Inhibition [1]: 100%
Inhibition [2]: 69%
Inhibition [3]: 100%

Cc1nc2c(Nc3nc(-c4ccncc4)cs3)ncnc2n1-c1ccccc1Cl
Inhibition [1]: 97%
Inhibition [2]: 96%
Inhibition [3]: 14%

COc1ccc(C(O)CNC(C)CCc2ccccc2)cc1C(F)(F)F.Cl (stereo not given)
Inhibition [1]: 99%
Inhibition [2]: 100%
Inhibition [3]: 3%

N=C(N)Nc1nc(-c2ccc(NCc3ccc(CNc4cccc(-c5csc(NC(=N)N)n5)c4)cc3)cc2)cs1
Inhibition [1]: 100%
Inhibition [2]: 99%
Inhibition [3]: 11%

CCCC(C)NC(=O)[C@H]1CNCCN1C(=O)CCCc1ccccc1.O=C(O)C(F)(F)F (stereo not given in full)
Inhibition [1]: 96%
Inhibition [2]: 98%
Inhibition [3]: 47%

COc1nc2c(CCN3CCC(NCc4ccc5c(c4)NC(=O)CO5)CC3)c(Cl)cnc2cc1F.Cl
Inhibition [1]: 99%
Inhibition [2]: 21%
Inhibition [3]: 15%

c1cc(-c2nc3ccccc3[nH]2)nc(-c2nc3ccccc3[nH]2)c1
Inhibition [1]: 87%
Inhibition [2]: 24%
Inhibition [3]: 7%

CCN(CC)CCOc1ccc(N(Cc2ccc(C(C)(C)C)cc2)C(=O)c2ccc(Cc3ccccc3)cc2)cc1OC.Cl
Inhibition [1]: 99%
Inhibition [2]: 73%
Inhibition [3]: 5%

COc1ccc2nccc([C@@H](O)CN3CCC(NCc4ccc(OC)c(NC(C)=O)c4)CC3)c2c1
Inhibition [1]: 90%
Inhibition [2]: 0%
Inhibition [3]: 0%

CCn1c(-c2cc(C)on2)nc2cnc(Oc3ccc(C(=O)N4CC(=O)N(C)C4C(C)(C)C)cc3)cc21 (stereo not given)
Inhibition [1]: 81%
Inhibition [2]: 57%
Inhibition [3]: 44%

Cl.N=C(N)Nc1ccc(OCCCCCOc2ccc(NC(=N)N)c(Cl)c2)cc1Cl
Inhibition [1]: 92%
Inhibition [2]: 92%
Inhibition [3]: 18%

N#Cc1ccc(-c2ccc(C(=O)NCC3CCN(CCN4CCC(c5ccc6c(c5OCC(N)=O)CCCC6)CC4)CC3)cc2)cc1
Inhibition [1]: 99%
Inhibition [2]: 99%
Inhibition [3]: 56%

CN1CCN(c2cc(NC(=O)Nc3ccc(-c4ccncc4)c(Cl)c3)ccc2Br)CC1
Inhibition [1]: 100%
Inhibition [2]: 99%
Inhibition [3]: 23%

CC1CC(NCCCNc2cc(=O)c3ccccc3[nH]2)c2c(Cl)c(Cl)cc(Cl)c21 (stereo not given)
Inhibition [1]: 87%
Inhibition [2]: 52%
Inhibition [3]: 6%

CCn1c(-c2ccccc2)cc2nnc3ccccc3c21
Inhibition [1]: 92%
Inhibition [2]: 87%
Inhibition [3]: 34%

N#Cc1cccc(C(=O)Nc2cccc(-c3ccc(C(=O)Nc4cccnc4)cc3)c2)c1
Inhibition [1]: 89%
Inhibition [2]: 10%
Inhibition [3]: 39%

Cc1ccc(Cl)cc1N1CCN(CCCNC(=O)C2CCN(c3nc4ccccc4[nH]3)CC2)CC1
Inhibition [1]: 88%
Inhibition [2]: 0%
Inhibition [3]: 41%

CO/C(=C\C=C\c1cc2cc(Cl)c(Cl)cc2[nH]1)C(=O)NCCCN1CC(C)N(C)CC1C (stereo not given)
Inhibition [1]: 92%
Inhibition [2]: 73%
Inhibition [3]: 38%

CON=Cc1ccn(-c2ccc(O)c3c2C[C@H]2C[C@H]4[C@H](N(C)C)C(O)=C(C(N)=O)C(=O)[C@@]4(O)C(O)=C2C3=O)c1.O=S(=O)(O)O
Inhibition [1]: 96%
Inhibition [2]: 70%
Inhibition [3]: 3%

Fc1ccccc1CNc1ncc(-c2ccsc2)c(-c2nccs2)n1
Inhibition [1]: 86%
Inhibition [2]: 71%
Inhibition [3]: 11%

O=C(N[C@@H](Cc1ccccc1)[C@H](O)CNC1CCOCC1)c1cc(C2CCCC2)cc(N2CCCCS2(=O)=O)c1.O=CO
Inhibition [1]: 100%
Inhibition [2]: 98%
Inhibition [3]: 3%

Cc1ccc(-c2ccc(Cl)cc2Oc2cnc(N)nc2N)o1
Inhibition [1]: 100%
Inhibition [2]: 3%
Inhibition [3]: 15%

CCNc1cc(C(=O)N[C@@H](Cc2ccc(F)c(F)c2)[C@H](O)CNC2CCCCC2)cc(N2CCCCS2(=O)=O)c1.Cl
Inhibition [1]: 100%
Inhibition [2]: 84%
Inhibition [3]: 1%

CNS(=O)(=O)c1ccc2c(c1)nc(C1CCN(CC3CCC(NC(=O)/C=C/c4ccc(Cl)c(Cl)c4)CC3)CC1)n2C (stereo not given)
Inhibition [1]: 100%
Inhibition [2]: 96%
Inhibition [3]: 5%

COc1cc2c(cc1COc1ccccc1)CCN1Cc3cc(OC)c(OC)cc3CC21 (stereo not given)
Inhibition [1]: 99%
Inhibition [2]: 84%
Inhibition [3]: 0%

O=C(Nc1cc(C(F)(F)F)cc(C(F)(F)F)c1)c1cc(Cl)ccc1O [IMD-0354]
Inhibition [1]: 90%
Inhibition [2]: 98%
Inhibition [3]: 84%

Cn1cnc(CCNC(=O)c2ccc(-c3ccc(-c4nc5cc(C(F)(F)F)ccc5[nH]4)s3)cc2)c1
Inhibition [1]: 100%
Inhibition [2]: 99%
Inhibition [3]: 75%

Cc1cc(O)c(-c2ccc(Oc3ccc(F)cc3)cc2)c(C)n1
Inhibition [1]: 85%
Inhibition [2]: 59%
Inhibition [3]: 0%

COc1ccccc1CNC(=O)c1ccc(N2CCN(c3ccncc3)CC2)cn1.O=C(O)C(F)(F)F
Inhibition [1]: 96%
Inhibition [2]: 17%
Inhibition [3]: 16%

O=C(O)C(F)(F)F.O=C1CCCN1CCCNCc1ccc(-c2ccc(-c3nc4cc(C(F)(F)F)ccc4[nH]3)cc2)cc1
Inhibition [1]: 100%
Inhibition [2]: 98%
Inhibition [3]: 10%

Cc1ccc(O)cc1Nc1ccnc2cc(-c3nccs3)ccc12.Cl
Inhibition [1]: 100%
Inhibition [2]: 83%
Inhibition [3]: 63%

Cl.N=c1n(CCN2CCCCC2)c2ccccc2n1CC(O)c1cccc(Br)c1 (stereo not given)
Inhibition [1]: 86%
Inhibition [2]: 33%
Inhibition [3]: 25%

CC(=O)c1ccc(NC(=O)NNC(=O)c2ccc(CCN3CCC(c4nc(COCC(F)(F)F)c(-c5ccc(F)cc5)o4)CC3)cc2)cc1
Inhibition [1]: 96%
Inhibition [2]: 27%
Inhibition [3]: 17%

CCc1c[nH]c2c(N3CCCS3(=O)=O)cc(C(=O)N[C@@H](Cc3ccccc3)[C@H](O)CNC(C)(C)c3cccc(C(F)(F)F)c3)cc12.O=CO
Inhibition [1]: 97%
Inhibition [2]: 99%
Inhibition [3]: 20%

O=C(NC1CCCCC1)c1ccc(O)c(-c2cccc(C(F)(F)F)c2)c1
Inhibition [1]: 97%
Inhibition [2]: 87%
Inhibition [3]: 8%

Cc1cc(Nc2cccc(C(F)(F)F)c2)nc(Nc2cccc(C(F)(F)F)c2)n1
Inhibition [1]: 100%
Inhibition [2]: 73%
Inhibition [3]: 0%

CCOc1ncccc1CN1CCC(N2CCc3cc(NC(=O)c4ccco4)ccc32)C1 (stereo not given)
Inhibition [1]: 90%
Inhibition [2]: 94%
Inhibition [3]: 3%

COc1ccc(C(F)(F)F)cc1N1CCN(CCCCNC(=O)c2ccc(NC(=O)c3ccc(Cl)cc3)cc2)CC1
Inhibition [1]: 94%
Inhibition [2]: 1%
Inhibition [3]: 12%

CCN(CC)CCNc1ccnc2[nH]c3ccc(Cl)cc3c12
Inhibition [1]: 100%
Inhibition [2]: 92%
Inhibition [3]: 3%

Cc1cccc(C)c1N1CCN(C2CCC(NC(=O)c3cc4ccccc4[nH]3)CC2)CC1 (stereo not given)
Inhibition [1]: 100%
Inhibition [2]: 64%
Inhibition [3]: 31%

Cc1ccc(-c2nc3cc(C(=O)NC4CCC(N5CCCc6ccc(C#N)cc6C5)CC4)ccc3[nH]2)cc1 (stereo not given)
Inhibition [1]: 100%
Inhibition [2]: 49%
Inhibition [3]: 23%

COc1cc(C(=O)Nc2cccc(-c3nc4ccccc4[nH]3)c2)cc(OC)c1OC
Inhibition [1]: 99%
Inhibition [2]: 41%
Inhibition [3]: 25%

CN(C)CCN(C)Cc1cccc(-c2ccc3c(Nc4ccc(F)cc4Cl)ccnc3c2)c1
Inhibition [1]: 100%
Inhibition [2]: 100%
Inhibition [3]: 53%

COc1ccc(-c2cc3nc4c(c(NCCCn5ccnc5)n3n2)CCCC4)cc1
Inhibition [1]: 95%
Inhibition [2]: 74%
Inhibition [3]: 5%

Cc1ccccc1NC(=O)NC1CCN(CCCCCNC(=O)/C=C/c2ccc(Cl)c(Cl)c2)CC1
Inhibition [1]: 100%
Inhibition [2]: 20%
Inhibition [3]: 13%

COc1cc(NC(=O)N2CCOC(CCN3CCC(c4ccccc4)CC3)(c3ccc(Cl)c(Cl)c3)C2)cc(OC)c1 (stereo not given)
Inhibition [1]: 93%
Inhibition [2]: 73%
Inhibition [3]: 12%

Cc1cccc(Cn2c(Cc3ccccc3)nnc2Sc2ccc([N+](=O)[O-])c(C#N)c2)c1
Inhibition [1]: 91%
Inhibition [2]: 3%
Inhibition [3]: 17%

Nc1nc(N)c2cc(C#Cc3ccc(-c4ccccc4)cc3)ccc2n1
Inhibition [1]: 94%
Inhibition [2]: 3%
Inhibition [3]: 20%

C[C@H](CNc1ccnc(Nc2ccc3[nH]c(=O)[nH]c3c2)n1)c1ccccc1.O=CO
Inhibition [1]: 100%
Inhibition [2]: 0%
Inhibition [3]: 61%

COc1ccc(CCNCCCCCCNCCCc2ccc(Cl)cc2)cc1OC.Cl
Inhibition [1]: 96%
Inhibition [2]: 2%
Inhibition [3]: 36%

COc1cc2nc(N3CCC(CNC(=O)c4ccc(-c5ccc(C(=O)N(C)C)cc5)cc4)CC3)nc(N)c2cc1OC
Inhibition [1]: 100%
Inhibition [2]: 89%
Inhibition [3]: 20%

CCc1cn2c3c(cc(C(=O)N[C@@H](Cc4ccccc4)[C@H](O)CNC4CCOCC4)cc13)N(C(C)C)S(=O)(=O)CC2.O=CO
Inhibition [1]: 98%
Inhibition [2]: 99%
Inhibition [3]: 0%

CCOC(=O)c1c(C)n(-c2ccccc2)c2ccc(OC(=O)c3ccc(S(=O)(=O)N(CC)CC)cc3)cc12
Inhibition [1]: 94%
Inhibition [2]: 63%
Inhibition [3]: 0%

CC(C)Cn1cc(C2CCN(CCN3CCC(CNC(=O)c4ccc(NC(=O)c5ccc(Cl)cc5)cc4)CC3)CC2)c2ccccc21
Inhibition [1]: 100%
Inhibition [2]: 99%
Inhibition [3]: 28%

CN1CCN(CCNc2c3ccccc3nc3ccc4ccccc4c23)CC1.Cl
Inhibition [1]: 99%
Inhibition [2]: 99%
Inhibition [3]: 22%

COc1cccc(C(=O)NC(c2ccc(Cl)cc2Cl)c2cc(Cl)c3cccnc3c2O)c1 (stereo not given)
Inhibition [1]: 100%
Inhibition [2]: 76%
Inhibition [3]: 37%
